# PubChem BioAssay AID1851 (National Center for Advancing Translational Sciences (NCATS), 2009)
# Among all 16,000 compounds or so, about 5,100 (32%) were called active. Another 25% or so got no clear call; they are omitted. Calls come from the whole dose curve; as a rule, active = well fitted curve in the direction sought with a large enough effect; inconclusive = small, poorly fitted or top-dose-only effect, or effect the other way; inactive = no such curve, though single readings can be large or run the other way. Some of the results follow.
# Target: Cytochrome P450 3A4 (Homo sapiens) (UniProt P08684)
# Sequence (P08684 whole entry, looked up): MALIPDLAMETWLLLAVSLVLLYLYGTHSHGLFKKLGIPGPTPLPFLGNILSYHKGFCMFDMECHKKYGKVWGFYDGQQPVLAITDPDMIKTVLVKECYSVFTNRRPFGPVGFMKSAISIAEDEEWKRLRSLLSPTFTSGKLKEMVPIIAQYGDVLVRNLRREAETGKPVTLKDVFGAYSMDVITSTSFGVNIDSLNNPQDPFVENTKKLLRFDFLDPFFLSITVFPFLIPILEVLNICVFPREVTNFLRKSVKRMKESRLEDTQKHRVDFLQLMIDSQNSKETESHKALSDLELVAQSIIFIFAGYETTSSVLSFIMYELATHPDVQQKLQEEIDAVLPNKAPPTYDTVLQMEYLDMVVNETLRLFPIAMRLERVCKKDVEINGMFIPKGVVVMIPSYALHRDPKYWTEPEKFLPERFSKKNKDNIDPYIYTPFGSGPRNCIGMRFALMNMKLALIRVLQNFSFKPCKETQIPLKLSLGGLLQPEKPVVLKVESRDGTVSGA
# Test: Cytochrome panel assay with activity outcomes
# Conditions: recombinant CYP, pro-luciferin dealkylation, luminescence, p450-cyp3a4; series mostly up to 57.1 µM
# % is set by controls: 0 for no effect and ±100 for the full control effect.
SMILES,"activity, negative = inhibition",AC50
COc1c(Cl)cc(Cl)cc1CNCCNCC(C)O (stereo not given),,inactive
CCOC(=O)C1=C(C)NC2(O)c3ccccc3C(=O)C12O (stereo not given),,inactive
Cc1nn(C)c(Cl)c1NC(=O)OCc1ccc(F)cc1,,inactive
COc1n[nH]c2nncnc12,,inactive
COc1ccc(NC(=O)c2cc3n(n2)C(C(F)(F)F)CC(c2ccc4c(c2)OCO4)N3)cc1OC (stereo not given),,inactive
O=[N+]([O-])c1ccc(NN=C2c3ccccc3Cc3ccccc32)c([N+](=O)[O-])c1,-5.06% [at 11.4 µM] (inactive),
O=C(Nc1cccc2ccccc12)/C(=C/c1ccc([N+](=O)[O-])cc1)NC(=O)c1ccccc1,,1.12 µM (active)
O=C(OCCNC(=O)c1ccc2ccccc2n1)c1ccc(F)cc1,,14.1 µM (active)
Cc1o[nH]c(=O)c1CC[C@H](N)C(=O)O,,inactive
CCOC(=O)N/N=C1/C[C@@H](O)[C@@H](O)[C@@H]2[C@@H]3C(=O)N([C@@H](C)c4ccccc4)C(=O)[C@H]3CC[C@@H]12,-20.9% [at 11.4 µM] (inactive),
CC(C)(C)C(=O)[C@H]1[C@H](c2ccccc2)[C@@]2(N=C(c3ccccc3)OC2=O)C2c3ccccc3C=NN21 (stereo not given in full),-20.3% [at 2.29 µM] (inactive),
Cc1cc(C)n(CC(=O)N/N=C/c2ccco2)n1,,inactive
Cc1cc(NC(=O)Nc2ccc(F)cc2)no1,,inactive
CS(=O)(=O)N1CCC2(CC1)CN(c1ccncc1)C2,,inactive
Cc1ccc(S(=O)(=O)CCCS(=O)(=O)c2ccc(C)cc2)cc1,,12.6 µM (active)
CCCCCCCCC(=O)N/N=C/c1cccc(Br)c1,-6.69% [at 11.4 µM] (inactive),
O=C(O)[C@@H]1CCCN1Cc1cc2ccccc2c2ccccc12,-12.1% [at 11.4 µM] (inactive),
Cc1ncn(-c2ccccc2O)c1C,-10.7% [at 11.4 µM] (inactive),
COc1ccc(CNc2nc3ccccc3n2Cc2ccccc2)cc1OC,,3.98 µM (active)
COc1ccc(CNc2ncnc3ccc(-c4ccc(C(=O)N(C)C)cc4)cc23)c(OC)c1,,2.51 µM (active)

SMILES,"activity, negative = inhibition",AC50
CCC(=O)NC(NCC1CCCO1)C(Cl)(Cl)Cl (stereo not given),,inactive
C/C(=N\N=C(c1ccccc1)c1ccccc1)c1cccs1,,14.1 µM (active)
O=[N+]([O-])c1ccc(/C=N/Nc2cc(Cl)nc(-c3ccccc3)n2)cc1,,inactive
COC(=O)c1cc(C#N)c(NCc2ccc(Cl)cc2Cl)nc1C,,inactive
O=C(Cc1ccccc1)NC(NC(=S)Nc1cc(Cl)ccc1Cl)C(Cl)(Cl)Cl (stereo not given),,4.47 µM (active)
COc1ncc2nc(-c3cn(C)c4ccccc34)c(=O)n(C)c2n1,,5.01 µM (active)
COC(=O)c1ccccc1OCC(=O)N1CCN(c2ccc(Cl)cc2)CC1,,15.8 µM (active)
CCOC(=O)c1sc(N(Cc2ccccc2)C(=O)CN2C(=O)CN(C)C2=O)nc1C,,12.6 µM (active)
COc1ccc2[nH]cc(CCNc3cc(-c4cccc(C#N)c4)ncn3)c2c1,,3.98 µM (active)
CSc1nsc(SC)c1NC(=O)Nc1ccccn1,,inactive
CCCCOC(OCCCC)[C@H](O)CSc1ccc2ccccc2c1,,5.01 µM (active)
Cn1c(Sc2ccc(-c3cccnc3)n2C)ccc1-c1cccnc1,,0.631 µM (active)
N#Cc1nc(COc2ccccc2Cl)oc1NCc1ccco1,,5.01 µM (active)
CCOc1cccc(NC(=O)CSc2nc(C)c3c(c2C#N)CCCC3)c1,-6.34% [at 11.4 µM] (inactive),
O=S(=O)(N/N=C\C=C\c1ccccc1)c1ccc(Br)cc1,,14.1 µM (active)
O=c1c(-c2nc3ccccc3s2)cccn1Cc1ccc(Cl)cc1,,14.1 µM (active)
CCN1C(=O)C2(SC(NC(C)=O)=NN2C(C)=O)c2cc(C)ccc21 (stereo not given),,inactive
CN1CCc2nc(N)nc(-c3nc(N)nc4c3CN(C)CC4)c2C1,3.49% [at 11.4 µM] (inactive),
O=C(O)c1nn(-c2ccccc2-c2n[nH]c(=O)[nH]c2=O)c(=O)[nH]c1=O,-2.84% [at 11.4 µM] (inactive),
CN(Cc1cc(Cl)cc(Cl)c1O)Cc1c(O)ccc2ccccc12,-29.5% [at 11.4 µM] (inactive),

SMILES,"activity, negative = inhibition",AC50
CCC(=O)Nc1ccccc1C(=O)OCC(=O)c1cccc2ccccc12,,11.2 µM (active)
Cc1nc2ncnn2c(C)c1CCC(=O)NC(C)c1ccc2c(c1)OCCO2 (stereo not given),,15.8 µM (active)
CN(C)c1ccc(-c2cc(Nc3ccc(F)cc3)ncn2)cc1,,10 µM (active)
COc1ccc(-n2c(=O)c(-c3cc(F)cc(F)c3)nc3cncnc32)cc1,,12.6 µM (active)
COc1ccc2[nH]cc(CCNc3ncnc4ccc(-c5c(C)noc5C)cc34)c2c1,,3.16 µM (active)
COc1ccc(S(=O)(=O)n2ccc(-c3cnc(-c4ccccc4)s3)n2)cc1,,3.98 µM (active)
CC1(C)CC(=O)C/C(=N/NC(=O)CCCOc2ccc(Cl)cc2Cl)C1,-15.2% [at 2.29 µM] (inactive),
CC(C)CCN1CC(C(=O)N2CCN(c3ccc(F)cc3)CC2)CC1=O (stereo not given),,inactive
CC[N+](CC)(CC)CC(=O)Nc1c(C)cccc1C,,inactive
Cc1ccc(O)c(C(=O)c2cc(C#N)c(=O)n(-c3c(C)n(C)n(-c4ccccc4)c3=O)c2)c1,,5.62 µM (active)
CCc1cccc2c(C=C(C#N)C#N)cn(CC(=O)N3CCCC3)c12,,inactive
CC(C)(C)N(NC(=O)Nc1ccccc1)C(=O)c1ccccc1Cl,,14.1 µM (active)
CC(C)c1nnc(-c2ccc(Cl)cc2)c(N(C)C)n1,-7.47% [at 2.29 µM] (inactive),
CN(C)CCO[C@](C)(c1ccccc1)c1ccccn1,,inactive
COCC(=O)N1CCC2(CC1)CCN(c1ccccn1)CC2,,inactive
CCOc1ccc(C(CC(=O)O)NC(=O)COc2ccccc2)cc1 (stereo not given),,inactive
CCCCCCCCCCCCCCSCC(=O)O,,inactive
O=C(N/N=C/c1ccncc1)c1cc2c(ccc3ccccc32)o1,,1.41 µM (active)
CCc1cc2c(=O)[nH]cnc2s1,,inactive
O=c1c(-c2ccccc2)nc2cncnc2n1Cc1ccccc1Cl,,inactive
